# Test results as given in the supplement of paper PMC8728848.
# This is one part of a sample in which the strongest signals are shown more often than they occur.
# How the values were obtained:
# Assay in all cases: glycan array binding signal (z-score within array); higher = stronger binding
# Conditions in all cases: glycan notation: IUPAC condensed, linker removed
# Fuc(a1-2)Gal(b1-4)Glc = target: Fuc(a1-2)Gal(b1-4)Glc
# Outline: (§1)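 The Consortium for Functional Glycomics database supplied 3228 glycan arrays, of which those lacking an available protein sequence were dropped. The binding signal, a within-array Z-score, was averaged across arrays of the same protein sequence and across linkers. Negative scores can be read as non-binding.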
# Fuc(a1-2)Gal(b1-4)GlcNAc = target: Fuc(a1-2)Gal(b1-4)GlcNAc
# Outline: as §1
# [1] = target: Fuc(a1-2)Gal(b1-4)[Fuc(a1-3)]GlcNAc(b1-3)Gal(b1-4)[Fuc(a1-3)]GlcNAc(b1-3)Gal(b1-4)[Fuc(a1-3)]GlcNAc
# Outline: as §1
# [2] = target: Fuc(a1-2)Gal(b1-4)[Fuc(a1-3)]GlcNAc(b1-3)GalNAc
# Outline: as §1
# [3] = target: Fuc(a1-2)[Gal(a1-3)]Gal(b1-4)GlcNAc(b1-2)Man(a1-3)[Fuc(a1-2)[Gal(a1-3)]Gal(b1-4)GlcNAc(b1-2)Man(a1-6)]Man(b1-4)GlcNAc(b1-4)[Fuc(a1-6)]GlcNAc
# Outline: as §1
# [4] = target: Fuc(a1-2)[Gal(a1-3)]Gal(b1-4)[Fuc(a1-3)]Glc
# Outline: as §1
# [5] = target: Fuc(a1-2)[Gal(a1-3)]Gal(b1-4)[Fuc(a1-3)]GlcNAc
# Outline: as §1
# [6] = target: Fuc(a1-2)[GalNAc(a1-3)]Gal(b1-3)GlcNAc(b1-6)GalNAc
# Outline: as §1
# [7] = target: Fuc(a1-2)[GalNAc(a1-3)]Gal(b1-4)[Fuc(a1-3)]GlcNAc(b1-3)GalNAc
# Outline: as §1
# [8] = target: Fuc(a1-2)[GalNAc(b1-3)]Gal
# Outline: as §1
# [9] = target: Gal(a1-3)Gal(b1-3)GlcNAc(b1-2)Man(a1-3)[Gal(a1-3)Gal(b1-3)GlcNAc(b1-2)Man(a1-6)]Man(b1-4)GlcNAc(b1-4)GlcNAc
# Outline: as §1
# [10] = target: Gal(a1-3)Gal(b1-3)[Fuc(a1-4)]GlcNAc(b1-2)Man(a1-3)[Gal(a1-3)Gal(b1-3)[Fuc(a1-4)]GlcNAc(b1-2)Man(a1-6)]Man(b1-4)GlcNAc(b1-4)GlcNAc
# Outline: as §1
# Gal(a1-3)Gal(b1-4)GlcNAc = target: Gal(a1-3)Gal(b1-4)GlcNAc
# Outline: as §1
# [11] = target: Gal(b1-3)GlcNAc(b1-2)Man(a1-3)[GlcNAc(b1-4)][Gal(b1-3)GlcNAc(b1-2)Man(a1-6)]Man(b1-4)GlcNAc(b1-4)GlcNAc
# Outline: as §1
# [12] = target: Gal(b1-3)GlcNAc(b1-3)Gal(b1-4)GlcNAc(b1-2)[Gal(b1-3)GlcNAc(b1-3)Gal(b1-4)GlcNAc(b1-6)]Man(a1-6)[Gal(b1-3)GlcNAc(b1-3)Gal(b1-4)GlcNAc(b1-2)Man(a1-3)]Man(b1-4)GlcNAc(b1-4)[Fuc(a1-6)]GlcNAc
# Outline: as §1
# [13] = target: Gal(b1-4)GlcNAc(b1-2)Man(a1-3)[Gal(b1-4)GlcNAc(b1-2)Man(a1-6)]Man(b1-4)GlcNAc(b1-4)[Fuc(a1-6)]GlcNAc
# Outline: as §1
# [14] = target: Gal(b1-4)GlcNAc(b1-3)Gal(b1-4)GlcNAc(b1-2)[Gal(b1-4)GlcNAc(b1-3)Gal(b1-4)GlcNAc(b1-6)]Man(a1-6)[Gal(b1-4)GlcNAc(b1-3)Gal(b1-4)GlcNAc(b1-2)Man(a1-3)]Man(b1-4)GlcNAc(b1-4)GlcNAc
# Outline: as §1
# [15] = target: Gal(b1-4)GlcNAc(b1-3)Gal(b1-4)GlcNAc(b1-2)[Gal(b1-4)GlcNAc(b1-3)Gal(b1-4)GlcNAc(b1-6)]Man(a1-6)[Gal(b1-4)GlcNAc(b1-3)Gal(b1-4)GlcNAc(b1-2)Man(a1-3)]Man(b1-4)GlcNAc(b1-4)[Fuc(a1-6)]GlcNAc
# Outline: as §1
# [16] = target: Gal(b1-4)GlcNAc(b1-3)Gal(b1-4)GlcNAc(b1-3)Gal(b1-4)GlcNAc(b1-3)Gal(b1-4)GlcNAc(b1-3)Gal(b1-4)GlcNAc(b1-2)[Gal(b1-4)GlcNAc(b1-3)Gal(b1-4)GlcNAc(b1-3)Gal(b1-4)GlcNAc(b1-3)Gal(b1-4)GlcNAc(b1-3)Gal(b1-4)GlcNAc(b1-6)]Man(a1-6)[Gal(b1-4)GlcNAc(b1-3)Gal(b1-4)GlcNAc(b1-3)Gal(b1-4)GlcNAc(b1-3)Gal(b1-4)GlcNAc(b1-3)Gal(b1-4)GlcNAc(b1-2)Man(a1-3)]Man(b1-4)GlcNAc(b1-4)[Fuc(a1-6)]GlcNAc
# Outline: as §1
# [17] = target: Gal3S(b1-4)[Fuc(a1-3)]GlcNAc6S
# Outline: as §1
# Gal6S(b1-4)Glc6S = target: Gal6S(b1-4)Glc6S
# Outline: as §1
# [18] = target: Glc(a1-6)Glc(a1-6)Glc(a1-6)Glc
# Outline: as §1
# [19] = target: GlcA3S(b1-3)Gal(b1-4)GlcNAc(b1-3)Gal(b1-4)Glc
# Outline: as §1
# [20] = target: GlcNAc(b1-2)Man(a1-3)[GlcNAc(b1-2)Man(a1-6)]Man(b1-4)GlcNAc(b1-4)[Fuc(a1-6)]GlcNAc
# Outline: as §1
binder,measurement,setting,value
Nc3LysM (protein) QFTVPPDTTAEPNTIKTCTWWHVAGSGDSCTSIASTYGITSEQFARWDMETTDSPKNPSVATACKLTVGNSYCIENNFGQDDPPTPSISSSTLIGTATTSTTASTTTGNGISTPTPIQEGMETATTTTSSGNGITTPTPTQAGMETVGNCDRFHLVKSGDQCGTIASTYGITLANFYSWNPAVGTSCQSLWLDTYVCVRTIGFVPPKTTTTTTKKPTSTTSAGGVATPTPTQPGMETVSGCKKFHKGRGNVSTVASGDQCGTIATRYGISLANFYSWNPAVGSSCQTLWLDYYVCVGR,glycan array binding signal (z-score),Fuc(a1-2)Gal(b1-4)Glc,0.401
same,glycan array binding signal (z-score),Fuc(a1-2)Gal(b1-4)GlcNAc,-0.219
same,glycan array binding signal (z-score),[1],0.172
same,glycan array binding signal (z-score),[2],-0.251
same,glycan array binding signal (z-score),[3],-0.173
same,glycan array binding signal (z-score),[4],0.064
same,glycan array binding signal (z-score),[5],-0.157
same,glycan array binding signal (z-score),[6],-0.237
same,glycan array binding signal (z-score),[7],-0.076
same,glycan array binding signal (z-score),[8],-0.092
same,glycan array binding signal (z-score),[9],0.295
same,glycan array binding signal (z-score),[10],0.161
same,glycan array binding signal (z-score),Gal(a1-3)Gal(b1-4)GlcNAc,0.019
same,glycan array binding signal (z-score),[11],0.083
same,glycan array binding signal (z-score),[12],0.304
same,glycan array binding signal (z-score),[13],-0.048
same,glycan array binding signal (z-score),[14],0.008
same,glycan array binding signal (z-score),[15],-0.048
same,glycan array binding signal (z-score),[16],0.342
same,glycan array binding signal (z-score),[17],0.178
same,glycan array binding signal (z-score),Gal6S(b1-4)Glc6S,0.307
same,glycan array binding signal (z-score),[18],0.326
same,glycan array binding signal (z-score),[19],-0.126
same,glycan array binding signal (z-score),[20],0.106
